Source: PubChem BioAssay
CF NFkB inh: blocks PAF-induced NF-kB reporter in cystic fibrosis cells; inhibition, % at 5 µM; 360,000 tested, 0.86% active; AID 588850; KKLEB NF-kB-GFP reporter, GFP fluorescence overnight;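 active means at least 50% inhibition at 5 µM, scaled per plate between neutral and stimulator controls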;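 further: PAF is a Pseudomonas aeruginosa culture filtrate used as stimulus; plate controls were PAF-stimulated DMSO wells for no effect and unstimulated DMSO wells for full effect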
iPSC survival up: increases survival of single human iPS cells; hiPSC single-cell survival, ATPlite luminescence; 100% = ROCK inhibitor wells, 0% = DMSO; survival enhancement, % at 20 µM; 360,000 tested, 0.044% active; in the data active means survival enhancement above about 18%;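 further: cells exposed to compounds for 16 hours before the ATP read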
PPC-1+TRAIL kill: kills PPC-1 cancer cells in the presence of TRAIL. PPC-1 cells + TRAIL, ATPLite viability luminescence. AID 1443. cell killing (% activity), % at 4 µM or 5 µM. 220,000 tested, 0.41% active;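 active means cell killing above 50% in the first pass at 4 µM, then a duplicate retest at 5 µM averaging 50% or more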;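 further: plate controls were cells with TRAIL plus DMSO for no effect and medium-only wells lacking cells for full effect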
KKLEB tox: reduces viability of KKLEB cystic fibrosis airway cells. 360,000 tested, 0.36% active. activity change (cytotoxicity), % at 5 µM. KKLEB CF airway cells viability, ATPlite luminescence, overnight; active compounds read low; cells stimulated with P. aeruginosa culture filtrate;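 active means corrected activity change at or below -50% at 5 µM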
TRAIL sens C8: sensitizes caspase-8 expressing cells to TRAIL | NB7+C8 cells + TRAIL, ATPlite viability luminescence | AID 624354 | 360,000 tested, 1% active | inhibition (viability loss, TRAIL sensitization), % at 10 µM;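 active means compounds causing at least 50% loss of cell viability in the single-dose screen, relative to plate controls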
HIF-2a block: inhibitors of HIF-2a; 360,000 tested, 0.72% active; inhibition, % at 18.8 µM; AID 624352; 786-0 RCC cells HIF-2a reporter, luciferase luminescence, overnight;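 active means inhibition of the luminescence signal of 40% or more relative to plate controls, in a single-dose primary screen at 18.75 µM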
Mdm2-MdmX confirm: Mdm2/MdmX (human) interaction inhibition, confirmed. shares compounds with HIF-2a block. SaOS-2 split-luciferase Mdm2/MdmX complementation, luminescence. inhibition, % at 8 µM. 740 tested, 99% active;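 active means mean inhibition of the luminescence signal across two replicates at or above 26 percent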
HIF-2a inh conf: HIF-2a inhibition, single concentration confirmation | shares compounds with HIF-2a block | inhibition, % at 18.8 µM | 1,800 tested, 56% active | 786-0 RCC cells, HIF-2a luciferase reporter luminescence, overnight;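 active means mean inhibition across four replicates of at least 40 percent at the single tested concentration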
HIF-1a cs: counter-screen for HIF-2a inhibitors: HIF-1a inhibition in MiaPaCa-2 cells | 1,800 tested, 72% active | MiaPaCa-2 HIF-1a luciferase reporter, desferoxamine, overnight | shares compounds with HIF-2a block | inhibition, % at 18.8 µM | AID 651589;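 active means mean inhibition of the reporter signal across four replicates at the single tested dose of 50% or more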
The depositor's hits bear a star; . = no result given. A selection: hits, their analogues and other compounds. The true share with any hit is near 2.2%.

SMILES | CF NFkB inh | iPSC survival up | PPC-1+TRAIL kill | KKLEB tox | TRAIL sens C8 | HIF-2a block | Mdm2-MdmX confirm | HIF-2a inh conf | HIF-1a cs
O=CC1=C(c2ccccc2)Oc2ccccc2O1 | 37 | 0 | . | -5 | 27 | 46* | . | 12 | 107*
O=S(=O)(c1ccc(Cl)cc1)c1snnc1-c1ccccc1 | 40 | -6 | 8 | -3 | 24 | 58* | 103* | 63* | 103*
CC(C)Nc1ccc(Nc2ccnc3cc4ccccc4cc23)cc1 | -179 | -1 | 21 | -21 | 92* | 55* | 103* | . | .
O=C(O)c1ccc(Cl)c(S(=O)(=O)N2CCCC2)c1 | -8 | 1 | 1 | 6 | -8 | 41* | . | 1 | 1
COc1cc(SC#N)ccc1N=Cc1c(C)[nH]n(-c2ccc(C)c(C)c2)c1=O | 3 | 5 | 14 | 1 | 80* | 14 | 98* | . | .
C=C(C(=O)c1ccccc1)C(c1ccccc1)C(C)C(=O)c1ccccc1 (configuration not stated) | 0 | -1 | -10 | -13 | 23 | 81* | . | 45* | 96*
COc1ccc(C2c3ccc(O)cc3Oc3ncn(CCN4CCOCC4)c(=N)c32)cc1OC (configuration not stated) | 3 | 1 | 7 | 2 | 9 | 10 | . | . | .
CCS(=O)(=O)N1CCN(C(=O)c2cccc3ccccc23)CC1 | 3 | 0 | . | -7 | 0 | 18 | . | . | .
O=C(c1ccc(S(=O)(=O)Cc2ccccc2F)c([N+](=O)[O-])c1)N1CCCC1 | 16 | -1 | -8 | -7 | 32 | 0 | . | . | .
COc1ccccc1C(=O)Nc1ccc(S(=O)(=O)Nc2cnc3ccccc3n2)cc1 | -11 | 0 | . | -2 | -1 | 2 | . | . | .
CC(C)N1CCc2c(sc(NC(=O)c3ccc([N+](=O)[O-])o3)c2C(N)=O)C1 | 79* | 0 | . | 9 | 52* | 90* | . | 79* | 103*
O=S(=O)([N-]c1nc2ccccc2nc1-n1cc[n+](Cc2ccccc2)c1)c1ccc(Br)cc1 | -3 | 1 | 13 | 0 | 14 | -16 | . | . | .
c1csc(C2=Nn3c(nnc3-c3ccncc3)SC2)c1 | 66* | 14 | 31 | -16 | 4 | -1 | 93* | . | .
CCS(=O)(=O)N1CCC(c2nc3ccccc3[nH]2)CC1 | -6 | -1 | . | 3 | -2 | 3 | . | . | .
CC(C=NNc1ccc([N+](=O)[O-])cn1)=Cc1ccccc1 | 12 | -3 | . | 2 | 17 | -238 | . | . | .
CCOC(=O)COc1c(Br)cc(/C=C2\SC(=O)N(CC(=O)N3CCCC3)C2=O)cc1OC | 15 | -2 | -12 | -6 | 9 | 49* | . | 8 | 42
COc1ccc2cc(-c3ccsc3)ncc2c1 | -1 | -2 | . | -20 | 48 | -230 | . | . | .
COc1ccc(C(C)=O)cc1Cn1c(C)c(C(=O)NCc2ccc3c(c2)OCO3)sc1=O | -36 | 0 | . | 0 | -12 | 0 | . | . | .
Cc1cc(NC(=O)/C=C/c2cccc(F)c2)n(-c2nc3ccccc3[nH]2)n1 | 33 | 2 | 21 | -31 | 14 | -22 | . | . | .
CCCC(=O)N1CCCC(c2cc(C(=O)Nc3ccccc3)no2)C1 (configuration not stated) | 4 | -4 | . | -1 | 52* | 43* | . | 66* | 71*
Cc1cc(C)c(C)c(S(=O)(=O)ON2C(=O)c3ccccc3C2=O)c1C | 69* | 0 | 15 | -53* | 4 | 56* | . | 50* | 8
CC(=O)N(C(C)=O)c1ccc(Oc2ccc(Oc3ccc(N(C(C)=O)C(C)=O)cc3)cc2)cc1 | 40 | -1 | . | 18 | -10 | 68* | . | 87* | 50
CCOc1ccccc1C(=O)N[C@H](C(=O)OCC(=O)Nc1nnc(-c2ccccc2)o1)C(C)C | -2 | 1 | . | 4 | 26 | 17 | . | . | .
CCOc1cc(/C=C\[N+](=O)[O-])ccc1OCC(=O)Nc1ccccc1C | -22 | -3 | 2 | -1 | 64* | 96* | 100* | 26 | 106*
